Data on 35 compounds can be found in PubChem BioAssay (NCATS).

Each structure is given as a SMILES string. Unmarked numbers belong to inactive results. A call without a number means that no potency is given here. Active and inactive are the calls of the source. Calls follow the shape of the dose curve; as a rule, active = well fitted inhibition curve with a large enough effect; inconclusive = small, poorly fitted or top-dose-only effect; inactive = flat fitted curve, though single readings scatter. Where a SMILES comes first, the peptide text is derived from it. The star is where a group is joined. Hexanoyl = CCCCCC(=O)*
Potency is read from the fitted curve at half-maximal effect.

The subject of this assay is Nanoluciferase (engineered Oplophorus gracilirostris luciferase). In words: Primary Nanoluciferase (NLuc) qHTS assay for identification of artifact compounds. (AID 1845222). To be noted: NLuc-conditioned medium, Nano-Glo luminescence, 5 min; series mostly up to 54.1 µM. The method in brief: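 Diluted conditioned medium from NLuc-expressing S16 cells treated with compounds for 15 min at room temperature, then Nano-Glo substrate added; luminescence read after 5 min. Percent inhibition versus no-enzyme and DMSO controls fitted to 4-parameter Hill equation.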
Consider `C=C1CC[C@]2(C(=O)O[C@@H]3O[C@H](CO)[C@@H](O)[C@H](O)[C@H]3O)CC[C@]3(C)C(=CCC4[C@@]5(C)C[C@H](O)[C@@H](O[C@@H]6O[C@H](C(=O)O)[C@@H](O)[C@H](O)[C@H]6O)[C@](C)(C=O)C5CC[C@]43C)C2C1` (stereo not given in full), for which the activity, negative = inhibition is 1.82% [at 11.6 µM].

Turning to `O=C(O)C1(c2ccc(-c3ccc(Cl)c(Cl)c3)c(F)c2)CC1`, the Potency is 16.9 µM (active).

With `COc1ccc(Oc2c(Cl)cnn(C3c4ccccc4-c4ccccc43)c2=O)cc1`, the Potency entry was “inactive”. For the compound `COc1c(-c2ccc(O)cc2)cc(OC)c2c1oc1cc(O)c(OC3OC(CO)C(O)C3O)cc12` (stereo not given), the Potency entry is “inactive”. Still for that read-out and setting: then `N=C(N)c1ccc2nc(-c3cc(CC(=O)NC(CC(=O)O)C(=O)O)cc(-c4cc(S(N)(=O)=O)ccc4O)c3O)[nH]c2c1` (stereo not given), with “inactive”; and `CC1=C2CC(=O)C(C)CC/C=C(\C)CC2(O)OC1=O` (stereo not given), with “inactive”. Still for that read-out and setting: in the case of `CC1CC(=O)C2C(O)(C1)CC(O)C13OC1c1c(O)cccc1C(=O)C23O` (stereo not given) it was “inactive”.

Regarding `C=C(COC(=O)CC(C)C)C1Cc2cc(C(C)=O)ccc2O1` (stereo not given), the Potency result was “inactive”. In the case of `C/C=C/C=C/C=C/C(=O)O[C@@H]1[C@@H](OC)C2=C(C(=O)N(C(CCC(=O)O)C(=O)O)C2)[C@@]2(C)CCCC(C)(C)[C@H]12` (stereo not given in full), the Potency result is “inactive”. Still for that read-out and setting: then `CCCCCC(=O)N1CCC[C@H]1C(=O)N[C@@H](Cc1ccc(O)cc1)C(=O)OC` (Hexanoyl-Pro-Tyr-OMe), with “inactive”. `CC1OC(OC2C(OC(=O)[C@]34CCC(C)(C)C[C@H]3C3=CCC5[C@@]6(C)CC[C@H](OC7OC(C(=O)O)C(O)C(O)C7O)C(C)(C)C6CC[C@@]5(C)[C@]3(C)CC4O)OC(CO)C2O)C(O)C(O)C1OC1OCC(O)C(O)C1O` (stereo not given in full): the activity, negative = inhibition was 0% [at 11.6 µM]. With `Cc1c(-c2ccc3c(c2)OCO3)oc2ccc(C(O)C(C)O)cc12` (stereo not given), the Potency result was “inactive”. With `C=C[C@H]1[C@H](O[C@@H]2O[C@H](CO)[C@@H](O)[C@H](O)[C@H]2O)OC=C(C(=O)OC)[C@H]1CCO`, the Potency entry is “inactive”. Same read-out and setting: then `Cc1cc(CO)c(O)c(C(=O)CC2CC(=O)NC(=O)C2)c1`, with “inactive”; and `CC(C)(O)C1CCC2(C)CCCC(C)(O)C2C1` (stereo not given), with “inactive”; and `C[C@]1(OC(=O)/C=C/c2ccccc2)C[C@@H](O)[C@]2(O)C=CO[C@@H](O[C@@H]3O[C@H](CO)[C@@H](O)[C@H](O)[C@H]3O)[C@@H]21`, with “inactive”. As for `CC1(C)C=Cc2c(ccc3c2[N+]([O-])=C2C3(O)CC34NC(=O)C5(CCCN5C3=O)CC4C2(C)C)O1` (stereo not given), the Potency entry was “inactive”. Still for that read-out and setting: in the case of `CC(C)c1ccc2c(c1)CCC1[C@](C)(C(=O)O)CCC[C@]21C` (stereo not given in full) it was “inactive”; in that of `CC(C)(CC(=O)N1CCCC1)NCC(=O)N1C[C@@H](F)C[C@H]1C#N`, “inactive”. Consider `CC(C)=CC[C@H]1O[C@]2(O)C([C@H]3CCC4[C@@]5(C)CC[C@H](O[C@@H]6O[C@H](CO)[C@H](O)[C@H](O[C@@H]7O[C@H](CO)[C@@H](O)[C@H](O)[C@H]7O)[C@H]6O[C@@H]6O[C@@H](C)[C@H](O)[C@@H](O)[C@H]6O)C(C)(C)C5CC[C@@]4(C)[C@]3(C)[C@H]2O)[C@@]1(C)O` (stereo not given in full), for which the activity, negative = inhibition was -2.88% [at 11.6 µM].

Regarding `N[C@@H](CCNCc1ccc(Cl)cc1)C(=O)N1CCCCC1`, the Potency result was “inactive”.

In the case of `O=C(OCC(O)CO[C@@H]1O[C@H](C(=O)O)[C@@H](O)[C@H](O)[C@H]1O)c1ccccc1` (stereo not given in full), the Potency result was “inactive”.

For `CC(=O)c1ccc(O[C@@H]2OC[C@@H](O)[C@H](O)[C@H]2O[C@]2(CO)O[C@H](CO)[C@@H](O)[C@@H]2O)c(O)c1`, the Potency result was “inactive”. `O=C(Nc1ccccc1)Nc1ccc(-c2ccc(C(=O)C3CCCC3C(=O)O)cc2)cc1` (stereo not given): the Potency entry was “inactive”. `CC(C)(O)C1OC1C1=CC(=O)C2(C)OC2C1O` (stereo not given): the Potency entry is “inactive”. On the same count and under the same terms, then `COC(=O)C(Cc1ccccc1)NC(=O)c1ccccc1` (stereo not given), with “inactive”; and `COc1cc(CO)cc(OC)c1O[C@@H]1O[C@H](CO)[C@@H](O)[C@H](O)[C@H]1O`, with “inactive”; and `CCc1cc(CC[C@]2(C3CCCC3)CC(O)=C(Cc3nc4nc(C)cc(C)n4n3)C(=O)O2)cc(CC)n1`, with “inactive”. Take `C[C@@H]1O[C@@H](O[C@@H]2[C@@H](O)[C@H](O[C@H]3[C@H](O[C@H]4CC[C@@]5(C)C(CC[C@]6(C)C5CC=C5[C@@H]7CC(C)(C)CC[C@]7(C(=O)O[C@@H]7O[C@H](CO)[C@@H](O)[C@H](O)[C@H]7O)CC[C@]56C)C4(C)C)O[C@H](C(=O)O)[C@@H](O)[C@@H]3O)OC[C@H]2O)[C@H](O)[C@H](O)[C@H]1O` (stereo not given in full): the activity, negative = inhibition is 2.29% [at 11.6 µM].

As for `COc1ccc([C@H]2OC[C@H]3[C@@H]2CO[C@@H]3c2ccc(O[C@@H]3O[C@H](CO)C(O)[C@H](O)[C@H]3O)c(OC)c2)cc1OC` (stereo not given in full), the Potency result was “inactive”. For `COCCCc1sc(-c2ccccc2)nc1C(=O)Nc1ccccc1-c1nc2cc(CN3CCCC3)cnc2s1`, the Potency result was “inactive”.

`CC(=O)NC(Cc1ccccc1)C(=O)NC(C(=O)O)C(C)C` (stereo not drawn) (Ac-Phe-Val-OH; configuration not given here): the Potency result is “inactive”. Still for that read-out and setting: in the case of `C=C[C@H]1[C@H](O[C@@H]2O[C@H](CO)[C@@H](O)[C@H](OC(=O)/C=C/c3ccc(O)c(OC)c3)[C@H]2O)OC=C2C(=O)OCC[C@]21O` it was “inactive”; in that of `CN1C(=O)N(c2cc(Cl)cc(Cl)c2)C(=O)[C@@]1(C)Cc1ccc(Br)cc1`, “inactive”; in that of `COC(=O)C1=COC(O[C@@H]2O[C@H](CO)[C@@H](O)[C@H](O)[C@H]2O)[C@@H]2[C@@](C)(O)[C@@H](OC(=O)/C=C/c3ccccc3)C[C@]12O` (stereo not given in full), “inactive”.
